This passage reports Potency results from PubChem BioAssay (NCATS).

Results filed as inconclusive are left out. Entries that show only a call come without a potency. Active and inactive are the calls of the source. Calls come from the whole dose curve; as a rule, active = well fitted cell-killing curve with a large enough effect; inconclusive = small, poorly fitted or top-dose-only effect, or effect the other way; inactive = flat fitted curve, though single readings scatter.

The test system of the first test is JEG-3. The test is described as follows: Primary qHTS to identify gynecologic anti-cancer compounds using libraries of approved drugs and bioactive compounds (AID 1345084). Note: nearly all actives have a fitted effect of over 55% in size. Conditions: Gynecologic cancer cell panel viability, ATPlite luminescence, 48 h; series mostly up to 57.5 µM. Summed up: (§1)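 Five-point cytotoxicity, 48 h drug exposure at 37 C, 5% CO2, on cells seeded 16 h beforehand. ATP content read by ATPlite luminescence.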
For `COC(=O)[C@@H]1[C@H]2C[C@H]3c4[nH]c5ccccc5c4CCN3C[C@@H]2CC[C@@H]1O`, the Potency entry is “inactive”.
For `Cn1c(N2CCCCS2(=O)=O)nc(C(=O)NCc2ccc(F)cc2)c(O)c1=O`, the Potency entry is “inactive”.
With `CCCNC(=O)NS(=O)(=O)c1ccc(Cl)cc1`, the Potency result is “inactive”.
Turning to `CCN(CC)CCNC(=O)c1ccc(N)cc1`, the Potency entry was “inactive”.
As to `Cc1cccc(C)c1OCC(C)N` (stereo not given), the Potency result is “inactive”.
On to `CCOC(=O)C1=C(N)Oc2ccc(Br)cc2C1C(C#N)C(=O)OCC` (stereo not given), for which the Potency result is “inactive”.
In the case of `O=C(O)c1cc(-c2ccccc2)nc2ccccc12`, the Potency entry is “inactive”.
As for `NC(N)=Nc1nc(CSCC/C(N)=N/S(N)(=O)=O)cs1`, the Potency entry is “inactive”.
With `COc1ccccc1N1CCN(CCCNc2cc(=O)n(C)c(=O)n2C)CC1`, the Potency result was “inactive”.

In the next test the test system is OV90. The description is as above. Conditions: Gynecologic cancer cell panel viability, ATPlite luminescence, 48 h; series mostly up to 57.5 µM. A digest of the protocol: as §1
In general terms: In ATP-based viability assays light output follows the ATP content of the culture.
In the case of `COC(=O)[C@@H]1[C@H]2C[C@H]3c4[nH]c5ccccc5c4CCN3C[C@@H]2CC[C@@H]1O`, the Potency entry is “inactive”.
Regarding `Cn1c(N2CCCCS2(=O)=O)nc(C(=O)NCc2ccc(F)cc2)c(O)c1=O`, the Potency entry is “inactive”.
Consider `CC1CCC(C(=O)N(c2cc(C#CC(C)(C)C)sc2C(=O)O)C2CCC(O)CC2)CC1` (stereo not given), for which the Potency result is “inactive”.
Consider `CCCNC(=O)NS(=O)(=O)c1ccc(Cl)cc1`, for which the Potency result was “inactive”.
In the case of `CCN(CC)CCNC(=O)c1ccc(N)cc1`, the Potency entry was “inactive”.
In the case of `Cc1ccc(Nc2cc(-c3cccc(N4C(=O)c5ccccc5C4=O)c3)ncn2)cc1NS(C)(=O)=O`, the Potency result was “inactive”.
`Cc1cccc(C)c1OCC(C)N` (stereo not given): the Potency result was “inactive”.
`CCOC(=O)C1=C(N)Oc2ccc(Br)cc2C1C(C#N)C(=O)OCC` (stereo not given): the Potency entry is “inactive”.
Turning to `O=C(O)c1cc(-c2ccccc2)nc2ccccc12`, the Potency result is “inactive”.
For `NC(N)=Nc1nc(CSCC/C(N)=N/S(N)(=O)=O)cs1`, the Potency result is “inactive”.
Take `COc1ccccc1N1CCN(CCCNc2cc(=O)n(C)c(=O)n2C)CC1`: the Potency entry is “inactive”.

For another test, the system named is PA-1. The description is as above. The following applies: Gynecologic cancer cell panel viability, ATPlite luminescence, 48 h; series mostly up to 57.5 µM. A digest of the protocol: as §1
Consider `COC(=O)[C@@H]1[C@H]2C[C@H]3c4[nH]c5ccccc5c4CCN3C[C@@H]2CC[C@@H]1O`, for which the Potency entry is “inactive”.
As for `Cn1c(N2CCCCS2(=O)=O)nc(C(=O)NCc2ccc(F)cc2)c(O)c1=O`, the Potency entry is “inactive”.
Consider `CC1CCC(C(=O)N(c2cc(C#CC(C)(C)C)sc2C(=O)O)C2CCC(O)CC2)CC1` (stereo not given), for which the Potency result was “inactive”.
Consider `CCCNC(=O)NS(=O)(=O)c1ccc(Cl)cc1`, for which the Potency entry is “inactive”.
As for `CCN(CC)CCNC(=O)c1ccc(N)cc1`, the Potency result was “inactive”.
`Cc1cccc(C)c1OCC(C)N` (stereo not given): the Potency result was “inactive”.
On the same count and under the same terms, the same measure for `CCOC(=O)C1=C(N)Oc2ccc(Br)cc2C1C(C#N)C(=O)OCC` (stereo not given): “inactive”; for `O=C(O)c1cc(-c2ccccc2)nc2ccccc12`: “inactive”; for `NC(N)=Nc1nc(CSCC/C(N)=N/S(N)(=O)=O)cs1`: “inactive”.
Turning to `COc1ccccc1N1CCN(CCCNc2cc(=O)n(C)c(=O)n2C)CC1`, the Potency entry is “inactive”.
